# Results taken from PubChem BioAssay.
# Calls of active or inactive are those of the source. Unless noted, no rule for the calls is given here.
# Key:
# [1] = resazurin metabolic signal in HepG2 cells – cell-based, resazurin fluorescence, 24 h, PK04 Diversity Set, profiling panel (AID 1172); settings: HepG2 viability, higher = more signal
# [2] = budding yeast growth changes without added modifier – OD600, strain BY4716, 24 h, basal condition, primary screen (AID 1173); settings: S. cerevisiae BY4716 growth, OD600, 24 h; higher = more signal, called active from +8 up or from −8 down
# [3] = viability profiling in MM1S myeloma cells – cell-based, resazurin fluorescence, basal, 24 h, PK04 Diversity Set, profiling panel (AID 1174); settings: higher = more signal, called active from +8 up or from −8 down;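 also: MM1S multiple myeloma cell line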
# [4] = biological target: Dihydroorotate dehydrogenase (quinone), mitochondrial (Plasmodium falciparum (isolate 3D7)) (UniProt Q08210); assay: inhibition of P. falciparum DHODH – biochemical, C-terminal His tag, absorbance 600 nm, primary screen (AID 1175); settings: PfDHODH enzyme, DCIP absorbance 600 nm; higher = more signal, called active from +8 up or from −8 down;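 also: recombinant parasite enzyme with a five histidine tag at its C terminus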
# [5] = inhibition of PAO1 biofilm formation – strain PAO1, LB-PBS medium, absorbance 600 nm, primary screen (AID 1176); settings: P. aeruginosa PAO1 growth/biofilm, A600, 12 h; higher = more signal
# [6] = growth modulation of vineyard yeast isolate – strain RM11-1a, OD600, basal, 24 h, primary screen (AID 1177);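 also: cultures grown under basal conditions with no added stressor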; settings: S. cerevisiae RM11-1a growth, OD600, 24 h; higher = more signal, called active from +8 up or from −8 down
# [7] = growth of efflux-deficient E. coli DRC39 – strain DRC39, OD650, 24 h, E. coli filamentation inducers, primary screen (AID 1178);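 also: growth measured as culture turbidity by optical density at 650 nm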; settings: E. coli DRC39 acrAB, higher = more signal, called active from +8 up or from −8 down
# [8] = growth of efflux-deficient E. coli DRC39 – strain DRC39, OD650, 48 h, E. coli filamentation inducers, primary screen (AID 1179);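 also: screen aims at cell division blockers that make cells filament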; settings: E. coli DRC39 delta-acrAB growth, higher = more signal, called active from +8 up or from −8 down
# [9] = viability profiling in RPMI8226 myeloma cells – cell-based, resazurin fluorescence, basal, 24 h, PK04 Diversity Set, profiling panel (AID 1180); settings: higher = more signal;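 also: RPMI8826 multiple myeloma cell line at 5000 cells per well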
# [10] = biological target: E3 ubiquitin-protein ligase XIAP (Homo sapiens) (UniProt P98170); assay: small molecules binding XIAP protein – biophysical, small-molecule microarray, fluorescence 635 nm, primary screen (AID 1181); settings: higher = more signal;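 also: score merges 667 nm emission and signal to noise over triplicate slides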
# [11] = tested on: XIP peptide (Xip251-270) binding; assay: XIP fragment 251-270 binding compounds – biochemical, small-molecule microarray, fluorescence 635/667 nm, 0.1 µg/mL protein, primary screen (AID 1182); settings: fluorescent protein binding, 635 nm, higher = more signal, called active from +8 up or from −8 down
# XIP peptide (Xip251-270) = assay: compounds binding XIP fragment 251-270 – biochemical, small-molecule microarray, fluorescence 635/667 nm, 0.5 µg/mL protein, primary screen (AID 1183); settings: fluorescence 635 nm, higher = more signal
# [12] = blood-stage malaria parasite viability loss – strain 3D7, DAPI fluorescence, 100 nL, primary screen (AID 1184);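 also: parasites grown inside human red blood cells in medium with human serum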; settings: P. falciparum 3D7 growth, 3 d, higher = more signal
# [13] = biological target: Homeobox protein Hox-A13 (Mus musculus) (UniProt Q62424); assay: disruptors of Hoxa13 oligonucleotide interaction – biochemical, fluorescence polarization, labeled oligonucleotide, primary screen (AID 1185); settings: Hoxa13:DNA binding, 15 min, higher = more signal, called active from +8 up or from −8 down
# [14] = blockers of DNA damage checkpoint Chk1 activation – imaging, HeLa, hydroxyurea, phospho-Chk1 antibody, percent positive cells, primary screen (AID 1186); settings: hydroxyurea-induced phospho-Chk1 immunofluorescence imaging, higher = more signal
# [15] = blockers of DNA damage checkpoint Chk1 activation – imaging, HeLa, hydroxyurea, phospho-Chk1 nuclear intensity, primary screen (AID 1187); settings: hydroxyurea-induced phospho-Chk1 immunofluorescence imaging, higher = more signal
# Homeobox protein Hox-A13 (Mus musculus), sequence (Q62424 whole entry, looked up): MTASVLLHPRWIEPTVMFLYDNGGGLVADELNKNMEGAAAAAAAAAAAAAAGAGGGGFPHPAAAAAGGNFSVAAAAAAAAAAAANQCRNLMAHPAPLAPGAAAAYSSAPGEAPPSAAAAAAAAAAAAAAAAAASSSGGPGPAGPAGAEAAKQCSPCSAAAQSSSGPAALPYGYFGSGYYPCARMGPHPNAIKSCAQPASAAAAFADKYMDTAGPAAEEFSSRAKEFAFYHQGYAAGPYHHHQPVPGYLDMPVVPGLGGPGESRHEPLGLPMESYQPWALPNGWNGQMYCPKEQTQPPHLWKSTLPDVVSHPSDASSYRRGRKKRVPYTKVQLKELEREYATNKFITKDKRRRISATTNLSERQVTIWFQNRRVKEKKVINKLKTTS
# E3 ubiquitin-protein ligase XIAP (Homo sapiens), sequence (P98170 whole entry, looked up, the tested form may be a part): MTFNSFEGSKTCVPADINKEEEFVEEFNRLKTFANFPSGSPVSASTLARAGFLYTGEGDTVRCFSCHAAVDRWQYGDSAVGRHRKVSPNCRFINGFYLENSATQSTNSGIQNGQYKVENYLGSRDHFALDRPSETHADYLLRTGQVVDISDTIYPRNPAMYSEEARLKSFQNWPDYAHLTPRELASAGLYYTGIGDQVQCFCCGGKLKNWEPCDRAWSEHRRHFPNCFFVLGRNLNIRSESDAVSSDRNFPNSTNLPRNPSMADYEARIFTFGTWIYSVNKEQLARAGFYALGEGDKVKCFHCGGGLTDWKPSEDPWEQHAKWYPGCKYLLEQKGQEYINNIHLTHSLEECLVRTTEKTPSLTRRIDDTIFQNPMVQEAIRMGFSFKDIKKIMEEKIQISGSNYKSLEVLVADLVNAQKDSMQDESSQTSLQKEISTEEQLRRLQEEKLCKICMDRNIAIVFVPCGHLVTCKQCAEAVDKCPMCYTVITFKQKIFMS
# Dihydroorotate dehydrogenase (quinone), mitochondrial (Plasmodium falciparum (isolate 3D7)), sequence (Q08210 whole entry, looked up): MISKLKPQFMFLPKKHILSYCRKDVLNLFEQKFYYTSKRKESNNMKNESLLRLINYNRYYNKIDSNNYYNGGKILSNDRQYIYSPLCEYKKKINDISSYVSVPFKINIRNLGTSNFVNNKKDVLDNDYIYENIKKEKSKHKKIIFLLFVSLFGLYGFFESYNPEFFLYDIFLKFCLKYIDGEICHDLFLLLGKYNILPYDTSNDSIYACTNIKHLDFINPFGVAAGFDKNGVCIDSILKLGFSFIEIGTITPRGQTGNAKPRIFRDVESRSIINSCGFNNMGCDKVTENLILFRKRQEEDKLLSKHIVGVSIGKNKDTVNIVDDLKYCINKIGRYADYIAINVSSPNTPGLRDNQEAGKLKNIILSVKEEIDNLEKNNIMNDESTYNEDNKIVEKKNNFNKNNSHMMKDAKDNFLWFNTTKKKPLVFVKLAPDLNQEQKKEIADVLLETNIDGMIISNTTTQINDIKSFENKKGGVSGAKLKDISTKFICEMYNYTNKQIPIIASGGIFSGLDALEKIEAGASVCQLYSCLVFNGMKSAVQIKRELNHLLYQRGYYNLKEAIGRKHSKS
Structure (SMILES),z-score [1],z-score [2],z-score [3],composite z-score [4],z-score [5],z-score [6],z-score [7],z-score [8],z-score [9],composite z-score [10],composite z-score [11],composite z-score (XIP peptide (Xip251-270)),z-score [12],z-score [13],z-score [14],z-score [15]
CCCCC(O)C1C=CC2C(=O)N(C3CCCCC3)C(=O)C2N1Nc1ccc(OC)cc1 (stereo not given),-0.414,-2.57 (inactive),-0.496 (inactive),1.12 (inactive),0.89 (inactive),0.669 (inactive),-1.01 (inactive),-0.584 (inactive),-0.369,0.0617,0.222 (inactive),0.808,-0.265,-3.58 (inactive),0.895 (inactive),0.719 (inactive)
COC(=O)[C@@]1(Cc2ccc(OC)cc2)[C@H]2c3cc(C(=O)N4CCCC4)n(CCc4c[nH]c5cc(F)ccc45)c3C[C@H]2CN1C(=O)c1ccccc1,-0.679,1.15 (inactive),-0.502 (inactive),0.461 (inactive),0.964 (inactive),0.473 (inactive),-0.29 (inactive),-0.141 (inactive),-0.642,0.172,1.31 (inactive),0.687,-1.66,0.828 (inactive),0.527 (inactive),0.598 (inactive)
C=CCC(OC(C)=O)[C@@H]1[C@@H](N(Cc2ccc(-c3ccccc3)cc2)C(=O)Cc2ccc(OC)cc2)c2cc(OCCCO)ccc2N1C(=O)c1ccc2ccccc2n1 (stereo not given in full),0.0252,-0.594 (inactive),0.525 (inactive),-0.574 (inactive),-0.24 (inactive),-1.15 (inactive),1.29 (inactive),0.644 (inactive),1.07,-0.266,0.0404 (inactive),0.219,-2.87,-1.25 (inactive),-0.0117 (inactive),0.336 (inactive)
CC(C)CNC(=O)[C@@]1(c2ccc([N+](=O)[O-])cc2)CC(=O)N(CC23CC4CC(CC(C4)C2)C3)[C@@H]1c1ccc(CO)cc1I,-2.55,0.431 (inactive),-2.77 (inactive),0.989 (inactive),1.9 (inactive),1.69 (inactive),-0.507 (inactive),-0.91 (inactive),-3.94,-0.144,0.106 (inactive),0.719,-0.534,-3.42 (inactive),-0.264 (inactive),-0.135 (inactive)
C[C@H]1NC(=O)[C@H](Cc2ccccc2)NC(=O)[C@@]23C(=O)N[C@@H](Cc4ccccc4)C2[C@H](C)[C@@]2(C)O[C@H]2C3/C=C/C/C=C\CNC1=O (stereo not given in full),-0.23,0.0145 (inactive),0.557 (inactive),0.742 (inactive),-0.246 (inactive),1.16 (inactive),1.32 (inactive),0.64 (inactive),1.07,-0.173,-0.325 (inactive),-1.16,-1.45,-5.77 (inactive),-0.227 (inactive),0.0899 (inactive)
